The values below come from PubChem BioAssay AID504467 (National Center for Advancing Translational Sciences (NCATS), 2011).

The whole screen tested about 330,000 compounds, of which about 7,700 (2.3%) were called active. Another 26% or so got no clear call; they are omitted. The full list was thinned out, with actives kept by preference. Values without a mark were called inactive. Calls follow the shape of the dose curve; as a rule, active = well fitted inhibition curve with a large enough effect; inconclusive = small, poorly fitted or top-dose-only effect, or effect the other way; inactive = flat fitted curve, though single readings scatter.
% is scaled to controls: 0 for no effect and ±100 for the full control effect; potency is read from the fitted curve at half-maximal effect.

This experiment is described as follows: qHTS screen for small molecules that inhibit ELG1-dependent DNA repair in human embryonic kidney (HEK293T) cells expressing luciferase-tagged ELG1. Also: nearly all actives have a fitted effect of over 55% in size. To be noted: HEK293T ELG1-luciferase reporter, luminescence, 16 h, DNA damage induced by 5-fluorouridine; series mostly up to 46.1 µM; activity change, negative = inhibition: at the top concentration. An excerpt:
NIH Molecular Libraries Probe Production Network [MLPCN] NIH Chemical Genomics Center [NCGC] MLPCN Grant: 1 R03 MH092164-01 Assay Provider: Kyungjae Myung, NHGRI, NIH Keywords: MLPCN, qHTS, NCGC, genotoxicity, cancer Assay Overview: Cancer cells divide rapidly compared to normal cells in the body. During cell division, cancer cells need to duplicate their genome by DNA replication. The failure of genome duplication leads to cancer cells' death. Therefore, inhibitors of DNA replication could specifically kill cancer cells. Based on this concept, many chemotherapeutic agents were developed and have been used to treat cancer patients. However, there are a limited number of agents available in the clinical setting, and some of those that do exist have low efficacy and severe side effects. Therefore, if we can find the compounds that effectively block DNA replication either by directly damaging DNA or by inhibiting other cellular mechanisms, the options for cancer treatment will be broadened. With this in mind, we developed a quantitative high-throughput ELG1-luciferase reporter gene assay. Small molecules that specifically block ELG1 function in response to DNA damage can be identified by monitoring the suppression of luciferase activity. Since ELG1 defines a pathway for repairing DNA damage, agents blocking ELG1 function can be used to sensitize cancer cells to chemotherapeutic agents whose mechanism of action involves the induction of DNA damage.
Assay Protocol Summary: For genotoxicity screening, 2,000 cells in 4 uL/well were dispensed into white, solid-bottom 1536-well plates using a solenoid-based dispenser. Following transfer of 1 uL 5-Fluorouridine and 23 nL compound or DMSO vehicle by a pin tool, the plates were incubated 16 hr at 37 °C and 5% CO2. 5 ul ONE-Glo (Promega) was then added to each plate and following a 30 min incubation at room temperature, luciferase activity was quantified on a ViewLux CCD-based plate reader.
Background: In qHTS, concentration-response curves come from the screen itself.
Regarding `Cc1ccc(C2C3=C(Nc4[nH]n(-c5ccccc5)c(=O)c42)c2ccccc2C3=O)cc1` (centres undefined), the “activity change, negative = inhibition” value is -3.68%.
Same read-out and setting: in the case of `CCOC(=O)N1CCN(C(=O)c2ccc(S(=O)(=O)Nc3cccc(C(F)(F)F)c3)cc2)CC1` it was -25.5%.
With `c1ccc2c(NCC3CCCO3)nc(-c3ccncc3)nc2c1` (centres undefined), the Potency is 18.4 µM (active).
For `Cc1ccc(N2CCN(c3ccc([N+](=O)[O-])cn3)CC2)c(C)c1`, the “activity change, negative = inhibition” value was -15.6%.
Still for that read-out and setting: in the case of `CCOC(=O)C1CCCN(C(=O)CSc2nnc3nc(C)cc(C)n23)C1` (centres undefined) it was 2.07%.
In the case of `COc1ccc(CCNC(=O)COC(=O)c2cc(=O)c3ccccc3o2)cc1`, the “activity change, negative = inhibition” value is 10.5%.
Same read-out and setting: in the case of `CC(Nc1nc(C(F)(F)F)nc2ccccc12)c1cccs1` (centres undefined) it was -9.25%.
On the same count and under the same terms, in the case of `COc1ccccc1C(=O)NCC(=O)NCCSc1ccc(Br)cc1` it was 0.299%.
Turning to `O=C(c1ccc(Cl)c(S(=O)(=O)N2CCCCCC2)c1)N1CCN(c2ccc(O)cc2)CC1`, the Potency was 20.6 µM (active).
Turning to `Cc1ncoc1C(=O)N1CCCC(C(=O)c2ccc3c4c(cccc24)CC3)C1` (centres undefined), the Potency is 16.4 µM (active).
Turning to `O=C(NNS(=O)(=O)c1c(F)cc(F)c(Cl)c1F)C12CC3CC(CC(C3)C1)C2`, the “activity change, negative = inhibition” value is -2.47%.
The same measure, in the same setting: in the case of `Cn1c(-c2sc3cc(C(F)(F)F)cnc3c2-c2ccccc2)n[nH]c1=S` it was -13.7%; in that of `c1ccc(-n2nnnc2NC2CCCCCC2)cc1`, -0.841%; in that of `NS(=O)(=O)c1cccc(NC(=O)CN2CCCc3ccccc32)c1`, -6.2%.
On to `CCc1nc(SCC(=O)Nc2ccccc2OC)n[nH]1`, for which the “activity change, negative = inhibition” value is 0.976%.
As to `Cc1ccc(N(Cc2ccccc2O)C(=O)c2ccccc2F)cc1`, the “activity change, negative = inhibition” value was -6.48%.
For the compound `O=S(=O)(Nc1cccc(-n2cnnn2)c1)c1cnc(Cl)c(Cl)c1`, the “activity change, negative = inhibition” value was 1.57%.
Still for that read-out and setting: in the case of `CCCCC(CC)CNCc1cccn1CCN1CCOCC1` (centres undefined) it was -7.51%.
For the compound `COc1ccc(C(=O)Nc2ccccc2C(=O)N2CCN(c3ccccc3)CC2)cc1`, the “activity change, negative = inhibition” value is 8.95%.
The same measure, in the same setting: the figure for `CCC(C)(C)n1nnnc1C(c1cccs1)N1CCN(Cc2ccccc2)CC1` (centres undefined) is -3.91%.
For the compound `CCCC(=O)N1CCN(c2nnc(-c3ccc(C)cc3)c3ccccc23)CC1`, the “activity change, negative = inhibition” value is 19.1%.
With `CCOC(=O)CC1(NC(=O)c2cc(COc3cncc(Cl)c3)on2)CCCCC1`, the “activity change, negative = inhibition” value was -8.66%.
Regarding `COc1ccc(NC(=O)C2CCCN(S(=O)(=O)c3cccc4cccnc34)C2)cc1OC` (centres undefined), the Potency was 20.6 µM (active).
Take `COc1ccccc1C(CNC(=O)c1cccc(NS(=O)(=O)c2ccc(Br)cc2)c1)N(C)C` (centres undefined): the “activity change, negative = inhibition” value is -5.67%.
Still for that read-out and setting: in the case of `Fc1ccc(/C=N/n2c(COc3ccccc3)n[nH]c2=S)cc1` it was -4.36%; in that of `Cc1ccc(-n2c(SCC(=O)NCCC3=CCCCC3)nc3n[nH]c(C)c3c2=N)cc1Cl`, 3.77%.
As to `CC(=O)c1cccc(OCC(=O)OCC(=O)Nc2cc(S(=O)(=O)N3CCCCC3)ccc2C)c1`, the “activity change, negative = inhibition” value was 1.04%.
Turning to `COc1ccc(CCNC(=O)C(=O)Nc2ccc3nc4n(c(=O)c3c2)CCCCC4)cc1OC`, the Potency was 20.6 µM (active).
Regarding `CCOc1ccc(NS(=O)(=O)c2ccc(Cl)c(C(=O)N(C)Cc3cccnc3)c2)cc1`, the “activity change, negative = inhibition” value is -12.3%.
Same read-out and setting: in the case of `Cc1ccc(Oc2ccc(N)cc2)cc1` it was 18.9%; in that of `Cc1cccc(N(Cc2ccccc2)C(=O)c2ccccc2F)c1`, -11.6%.
Same read-out and setting: in the case of `CCCCC(=O)NNC(=S)NC(=O)C(c1ccccc1)c1ccccc1` it was -4.87%; in that of `COc1cccc(NC(=O)CN(C)C(=O)c2cc(C3CC3)nn2-c2ccccc2)c1`, -20.6%.
For `Nc1nnnn1/N=C/c1cc([N+](=O)[O-])ccc1O`, the “activity change, negative = inhibition” value is -2.35%.
Same read-out and setting: the figure for `COc1ccc(C(=O)COC(=O)c2ccc([N+](=O)[O-])s2)cc1OC` is 12.6%.
As for `COc1cccc(CNS(=O)(=O)c2ccc3c(c2)N(C(C)=O)CCS3)c1`, the “activity change, negative = inhibition” value was -7.71%.
`CN(C)CCCN(C(=O)c1ccc(S(=O)(=O)N2CCCc3ccccc32)cc1)c1nc2ccc(F)cc2s1`: the “activity change, negative = inhibition” value is 0%.
Consider `CCN(c1ccccc1)S(=O)(=O)c1cccc(C(=O)NCc2ccccc2CN2CCOCC2)c1`, for which the Potency is 11.6 µM (active).
With `O=C(c1cc(C(=O)N2CCN(c3ccc(F)cc3)CC2)cc([N+](=O)[O-])c1)N1CCN(c2ccc(F)cc2)CC1`, the Potency was 11.2 µM (active).
As to `CCn1c(O)c(N=NC(=O)c2cccc(S(=O)(=O)N3CCCCC3)c2)c2ccccc21`, the Potency was 23.1 µM (active).
`O=S(=O)(c1ccc(F)cc1)N1CCN(Cc2ccccc2C(F)(F)F)CC1`: the “activity change, negative = inhibition” value is -2.01%.
Consider `C=C(C)COc1ccc(-c2ncncc2-c2ccc(OC)cc2)c(O)c1`, for which the Potency is 16.4 µM (active).
For `Cc1ccc(NC(=O)c2ccccn2)cc1S(=O)(=O)N1CCOCC1`, the “activity change, negative = inhibition” value was 5.46%.
`COc1ccccc1NC(=O)COC(=O)CNC(=O)C1CCCCC1`: the “activity change, negative = inhibition” value was 14.3%.
In the case of `Cc1c(O)c(C)c2c(c1O)C(=O)C[C@@H](c1ccccc1)O2`, the “activity change, negative = inhibition” value is 20.9%.
The same measure, in the same setting: the figure for `Cc1ccc(S(=O)(=O)NCc2ccc(C(=O)NC3CCC(C)CC3)cc2)cc1` (centres undefined) is 0.703%.
Still for that read-out and setting: in the case of `Cc1ccc(NC(=O)Cn2cnc3c(OCc4ccccc4)ncnc32)cc1C` it was -1.75%.
Take `C=C(C)COc1ccc(-c2nc(N)ncc2-c2ccccc2OC)c(O)c1`: the “activity change, negative = inhibition” value is -24.3%.
Still for that read-out and setting: the figure for `CC1CCCCC1NC(=O)NC(=O)COC(=O)C1=NN(c2ccccc2)C(=O)CC1` (centres undefined) is 20.6%.
